Source: PubChem BioAssay
HT1080-NT tox: kills 2HG-producing HT-1080-NT fibrosarcoma cells | HT-1080-NT fibrosarcoma viability, CellTiter-Glo ATP luminescence, 48 h | Potency, µM (highest dose often 46.1 µM), for inactives: at the highest dose activity, negative = less viability, usual class: cytotoxic | hit rate 1.6% among 360,000 | AID 686970;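 also: NT is the 2HG producing partner of a matched IDH1 knockdown line; 0% = DMSO-treated cells and -100% = media-only wells without cells; nearly all actives have a fitted effect of over 55% in size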
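HT-1080-NT; 750 cells/well; 5% FBS RPMI; 48 h compound, 37 degrees C; CellTiter-Glo luminescence; curve fitting and curve-class assignment.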
TDP1 cell CPT: growth inhibition of DT40 Tdp1-/-;hTDP1 cells with camptothecin (screen for TDP1 inhibitors) | chicken DT40 Tdp1-/-;hTDP1 cells + 20 nM CPT, ATP luminescence, 48 h | Potency, µM (top dose mostly 46.2 µM), without a hit: top-dose activity change, negative = growth inhibition, hits mostly inhibitors | hit rate 12% among 420,000 | AID 686979; also: % is scaled to controls: 0 for no effect and ±100 for the full control effect; nearly all actives have a fitted effect of over 55% in size
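Cell growth measured by CellTiter-Glo luminescence after a minimum 48 h, 37 C compound exposure with 20 nM CPT in Tdp1-knockout DT40 cells stably expressing hTDP1, seeded 400/well; qHTS titration format.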
HepG2 tox: HepG2 cytotoxicity, counter-screen for TGF-b inhibitors | HepG2 CAGA-GFP viability, ATP luminescence, 18 h | Potency, µM (series often up to 46.1 µM), for inactives: top-dose activity change, negative = cytotoxicity, most hits filed as cytotoxic | hit rate 0.76% among 410,000 | AID 588856
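HepG2 CAGA-GFP cells (1000/well, DMEM with 1% FBS) received compound, then TGF-beta at 500 pg/mL final, and were incubated 18 hours at 37 degrees C. Viability was read by CellTiter-Glo luminescence. Media-only wells were set as complete cell-killing and DMSO as no toxicity.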
HT1080 IDH1KD tx: HT-1080 IDH1 knockdown cell toxicity (counter line); AID 686971; HT-1080 IDH1 knockdown viability, ATP luminescence, 48 h; hit rate 2% among 360,000; Potency, µM (doses to about 46.1 µM), inactives show at the highest dose activity, negative = toxicity, actives largely listed as cytotoxic;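 also: 0% = DMSO wells and -100% = cell-free medium wells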
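After a 2 h attachment period, IDH1KD HT-1080 cells took pin-transferred compound for 48 h at 37 °C; ATP-based luminescence after 10 min room-temperature reagent incubation reported viability.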
TGFb SMAD3 inh: blocks TGF-b signaling; AID 588855; Potency, µM (top dose mostly 46.1 µM), for inactives: at the top dose activity, negative = inhibition, most hits filed as inhibitors; hit rate 1.2% among 410,000; HepG2 CAGA-GFP TGF-b/SMAD3 reporter, GFP fluorescence, 18 h; TGF-beta stimulated, 500 pg/mL final; also: % is scaled to controls: 0 for no effect and ±100 for the full control effect; nearly all actives have a fitted effect of over 65% in size
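HEPG2 CAGA-GFP cells (1000/well, DMEM with 1% FBS) were pre-incubated 2 h at 37 degrees C, given compound by pin tool, then stimulated with TGF-beta at 500 pg/mL final for 18 h before per-cell GFP fluorescence imaging.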
TDP1 cell noCPT: qHTS for Inhibitors of human tyrosyl-DNA phosphodiesterase 1 (TDP1): qHTS in cells in absence of CPT | DT40 Tdp1-/- hTDP1 cells, no CPT, ATP luminescence, 48 h | Potency, µM (highest dose often 46.2 µM), for inactives: at the top dose activity change, negative = growth inhibition, usual class: inhibitors | hit rate 15% among 420,000 | AID 686978, 2013; also: % is scaled to controls: 0 for no effect and ±100 for the full control effect; nearly all actives have a fitted effect of over 55% in size
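A cellular qHTS used chicken DT40 cells lacking endogenous Tdp1 but carrying stably transfected human TDP1. Compounds were applied without camptothecin, and cell growth kinetics were judged by ATP-dependent luminescence after ≥48 hr.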
Starred values were filed as active, the others as inactive; ? = inconclusive; . = not tested or not shown; [ ] = dose if it differs, or a comment. Most compounds without a hit are left out; they make up all but 17% or so of the library. Calls follow the shape of the dose curve; as a rule, active = well fitted curve in the direction sought with a large enough effect; inconclusive = small, poorly fitted or top-dose-only effect, or another doubt; inactive = no such curve, though single readings can be large; an effect the other way counts as inactive or inconclusive. Potency is read from the fitted curve at half-maximal effect.

SMILES | HT1080-NT tox | TDP1 cell CPT | HepG2 tox | HT1080 IDH1KD tx | TGFb SMAD3 inh | TDP1 cell noCPT
COc1ccc(C2=CC(c3ccccc3Cl)n3nc(-c4ccc(C)cc4)nc3N2)cc1 (stereo unspecified) | . | ? | -8% | . | -8% | ?
CCOc1ccc(NC(=O)CSc2nnc(CNC(=O)c3ccco3)o2)cc1 | 0% | -5% | -23% | 0% | -3% | 21%
CCc1nc2ccc(C(=O)NCc3ccc(OC)cc3)cn2c1N(C)CCC(C)C | ? | ? | 13% | ? | -3% | 23µM*
COCCn1c(Cc2ccccc2)nnc1SCC(=O)Nc1oc(C)c2c(C)n[nH]c(=O)c12 | 7% | 0% | -1% | 13% | 1% | 0%
Cc1cccc(C)c1NC(=O)C(c1ccncc1)n1c(=O)c(-c2ccccc2)nc2ccccc21 (stereo unspecified) | 1% | -12% | . | -9% | . | ?
COc1ccc(-c2nc3sc(CCNC(=O)c4ccc(Br)o4)c(C)n3n2)cc1 | . | 16µM* | -43% | . | ? | 16µM*
CC(C)C[C@@H](CNCC(=O)[C@H](CC(C)C)NC(=O)c1[nH]cnc1C(=O)N[C@H](CN)CC(C)C)NC(=O)c1nc[nH]c1C(=O)N[C@@H](Cc1ccccc1)C(=O)O | 7% | ? | 2% | 1% | -6% | ?
Cc1ccc(COc2ccc3oc(-c4ccccc4)c(C(=O)O)c3c2)cc1 | . | 7% | -67% | . | ? | -11%
CCN(CC)C(=O)c1cccc(-c2csc(C(O)c3cccc(Cl)c3)n2)c1 (stereo unspecified) | ? | ? | -24% | ? | ? | 16µM*
COc1cc(C(C)=O)ccc1OCC(=O)Nc1cc(S(=O)(=O)N2CCOCC2)ccc1N1CCCC1 | 0% | ? | -3% | -6% | 8% | ?
Cc1nnsc1C(=O)NC1CCCc2c1cnn2-c1ccc(C(C)(C)C)cc1 (stereo unspecified) | -28% | 10µM* | -25% | -20% | 13% | 7.3µM*
O=S(=O)(c1ccccc1Br)N1CCN(c2nc(-c3ccccc3)nc3ccccc23)CC1 | . | ? | 7% | . | 5% | 14µM*
CCOC(=O)c1c(C)oc2c1c1c(c3ccccc32)OCN(Cc2cccnc2)C1 | -1% | ? | -25% | -6% | -11% | ?
Brc1cccc[n+]1Cc1ccc(C[n+]2ccccc2Br)cc1 | . | 3% | 11% | . | 5% | -8%
COCCCNC(=S)N1CCN(c2nc(-c3ccccc3)cs2)CC1 | ? | 16µM* | -32% | -17% | ? | 12µM*
COc1cc(-c2noc(C)c2/C=C/c2ccc(N)cc2)cc(OC)c1OC | 0.58µM* | 1.2µM* | -16% | 0.92µM* | ? | 1µM*
O=C(C[C@H]1C/C=C\C[C@@H](Cc2ccc(F)cc2)C(=O)OC[C@H]2CCCN2C1=O)N[C@H](CO)Cc1ccccc1 | -9% | ? | -1% | 5% | -6% | ?
CC(=O)Nc1ccc(NC(=O)COc2cccc3ccccc23)cc1 | -11% | 9.2µM* | -9% | -7% | 1% | 8.2µM*
COC(=O)[C@@H]1CCCN1Cc1ccc2c(c1)CN(Cc1cc(OC)c3c(c1)OCO3)CCO2 | . | 23%[9.04 µM] | . | . | . | ?
CCCCN(CC)C(=O)Cn1ncc2c3ccccc3n(CCC)c2c1=O | -20% | ? | -23% | -19% | ? | 23µM*
CC(C)CC(NC(=O)C1CCCCC1)C(=O)Nc1cccc(C(F)(F)F)c1 (stereo unspecified) | . | -27% | 1% | . | 10% | -25%
CCOc1cc(/C=C2/SC(=S)N(CC3CCCO3)C2=O)ccc1O (stereo unspecified) | 2% | ? | -17% | -1% | -5% | 23µM*
CCCCOc1ccc(C(=O)CCN2CCCCC2)cc1 | ? | 8.2µM* | -81% | 18µM* | ? | 6.5µM*
CN(CCOc1ccc(Cl)cc1)C(=O)CN1C(=O)NC2(CCCCC2)C1=O | -12% | ? | -2% | 3% | -12% | ?
C#CCNC(=O)C1=C[C@@H](c2cn(C(C)=O)c3ccccc23)C[C@@H](OCc2ccc(CO)cc2)O1 | -6% | 23µM* | -10% | -7% | -4% | 23µM*
SMILES | HT1080-NT tox | TDP1 cell CPT | HepG2 tox | HT1080 IDH1KD tx | TGFb SMAD3 inh | TDP1 cell noCPT
COCCN(C(=O)COC(=O)c1ccc(C=O)cc1)c1c(N)n(Cc2ccccc2)c(=O)[nH]c1=O | 8% | 0% | 2% | -4% | -20% | -12%
CC(C)(C)CN1CCNC[C@H]1Cc1ccc(O)cc1 | 1% | ? | -2% | 0% | 12% | -28%
Cc1ccc(C(=O)/C=C/c2ccc3c(c2)OCO3)o1 | ? | 18µM* | -44% | ? | ? | 21µM*
CCCCn1cc(S(=O)(=O)c2ccc(C)c(C)c2)c(=O)c2cc(F)c(N(CC)CC)cc21 | . | 7.3µM* | 6% | . | -22% | 8.2µM*
Cc1c(C(=O)NCc2cccc(Cl)c2)sc(=O)n1Cc1ccc(C(=O)N(C)C)cc1 | -16% | 16µM* | 2% | -8% | -10% | ?
CCc1nc2ccc(C(=O)NCCc3ccccn3)cn2c1N(C)CCC(C)C | -2% | ? | -26% | -1% | -16% | 26µM*
COc1cc(-c2cc3nc(NCCc4ccncc4)ccn3n2)cc(OC)c1OC | -2% | 18µM* | -4% | -21% | 34% | 18µM*
C=CCn1c2ccccc2c2nnc(SCCN3CCCCC3)nc21 | -16% | -26% | -16% | -8% | 1% | 18µM*
COc1cccc(C(=O)NCCN2CCC(n3c(=O)[nH]c4ccccc43)CC2)c1 | 4% | -3% | . | 27% | . | -32%
CCOC(=O)C1=CC[C@@H](c2ccc(F)cc2)N(S(=O)(=O)c2ccc(C)cc2)[C@H]1c1ccccc1 | 10% | 16µM* | -11% | 5% | ? | 23µM*
